Laboratory results as given in PubChem BioAssay AID2314 (National Center for Advancing Translational Sciences (NCATS), 2010).
Screen size: about 300,000 compounds; about 37,000 (12%) were called active. Cut-off read from the data, not from the text of the source: active = max response mostly above about 13% (no sharp cut-off); inactive = mostly below about 14%. The full list was thinned out, with actives kept by preference.

test: Cycloheximide Counterscreen for Small Molecule Inhibitors of Shiga Toxin; details: cell reporter, cycloheximide protein synthesis inhibition counterscreen; hits give high values; note: read at 38.3 µM for the half of the compounds with a filed dose; 0% is about no effect

SMILES | max response
CCOC(=O)N1CCN(Cc2nc(Cc3cccc(C(F)(F)F)c3)no2)CC1 | 9.29% (inactive)
Cc1cc(OCC(=O)Nc2c(C)n(C)n(-c3ccccc3)c2=O)ccc1[N+](=O)[O-] | 1.26% (inactive)
O=C(CNC(=O)c1ccccc1)NCC(=O)OCC(=O)c1ccccc1 | -5.87% (inactive)
Cc1nc2c(c(=O)n1Cc1ccco1)c1nc3ccccc3nc1n2Cc1ccccc1 | -2.66% (inactive)
COc1ccc(-n2ncc3c2CC(C)(C)CC3NC(=O)CCc2c(C)nn(C)c2C)cc1 (stereo not drawn) | 0.573% (inactive)
c1ccc(-c2noc(-c3cccs3)n2)nc1 | 17.4% (active)
O=C(CSCc1cccs1)N1CCCC1 | 31.1% (active)
COc1cc(OC)c(OC)cc1CN1CCN(C(=O)c2cccc3ccccc23)CC1 | -0.856% (inactive)
Cc1n[nH]c(=O)c2c1nnn2Cc1ccc(F)cc1 | -2.69% (inactive)
Cc1cc(C)nc(Nc2cc([N+](=O)[O-])ccc2C)n1 | 7.47% (inactive)
CONC(=O)c1cc(OCC(F)(F)F)ccc1OCC(F)(F)F | -3.39% (inactive)
CNC(=S)NNC(=O)c1sccc1OCc1ccccc1 | -0.196% (inactive)
CC1(C)CC(CCC(=O)Nc2ccccc2Cl)C(=O)O1 (stereo not drawn) | 5.32% (inactive)
Cn1ncc(N2CCN(S(=O)(=O)c3ccc(Br)cc3)CC2)c(Cl)c1=O | -6.65% (inactive)
C/C(=N\NC(=O)c1ccccc1F)c1ccccn1 | 31.8% (active)
Cc1cccc(C(=O)Nc2ccc(CC(=O)O)cc2)c1 | -5.6% (inactive)
Cc1ccc(-c2cc(=O)c3ccc(F)cc3[nH]2)cc1 | 6.8% (active)
COCCCNC(=O)Cc1ccc(-n2c(C)nc3cccnc32)cc1 | -1.61% (inactive)
CC(C)(C)OC(=O)N/N=C/c1cn(-c2ccccc2)nc1-c1cccnc1 | 17% (inactive)
CSCCC(NS(=O)(=O)c1ccc(C)cc1)C(=O)N1CCCC1 (stereo not drawn) | -0.967% (inactive)

SMILES | max response
CC(C)CCNC(=O)Cn1c(=O)oc2cc(S(=O)(=O)N3CC(C)CC(C)C3)ccc21 (stereo not drawn) | -7.3% (inactive)
NC(=O)CCN1CCN(S(=O)(=O)/C=C/c2ccccc2)CC1 | -9.41% (inactive)
Nc1nc(NC(=O)/C=C/c2ccccc2)nn1-c1ccccc1 | -0.981% (inactive)
CN1CCN(c2ccc(NC(=O)c3ccc4c(c3)OCCO4)cc2Cl)CC1 | 39.3% (active)
CC(C)c1cc(C(=O)O)n[nH]1 | 10.8% (inactive)
Cc1ccc(NC(=O)N2CCC(O)(c3cccnc3)CC2)cc1 | -0.6% (inactive)
Cc1ccc(S(=O)(=O)c2c[nH]c3ccc(C)cc3c2=O)cc1 | -2.63% (inactive)
Cc1c(C)c2c(OCC(=O)NCCCO)cc3c(c2oc1=O)CCC(C)(C)O3 | 0.89% (inactive)
COC(=O)c1ccc(NC(=O)C(C)N2C(=O)c3ccccc3C2=O)cc1 (stereo not drawn) | -1.97% (inactive)
Cc1cc(NC(=O)c2ccc(F)cc2)ccc1NC(=O)c1ccco1 | 9.36% (inactive)
COC(=O)c1ccc(NCC(=O)c2ccccc2)cc1 | 29.7% (active)
CCN1CCN(c2nc(Nc3cc(OC)ccc3OC)nc(Nc3cc(OC)ccc3OC)n2)CC1 | -2.31% (inactive)
COc1ccc(N2CCN(C(=O)Cn3cnc4sc(C)c(S(=O)(=O)N5CCOCC5)c4c3=O)CC2)cc1 | -2.13% (inactive)
CCN(CC(=O)N1CCCC1)S(=O)(=O)c1ccc(F)cc1 | -0.599% (inactive)
N=C1/C(=C/c2cccn2-c2cccc([N+](=O)[O-])c2)C(=O)N=C2SC=CN12 | -2.19% (inactive)
CCOC(=O)N/N=C/c1cccnc1 | 11.3% (inactive)
Nc1cc(N)nc(SCc2ccc(Cl)cc2)n1 | 15.3% (inactive)
O=C(O)c1ccc(N=NN2CCOCC2)cc1 | 39% (active)
COCCN(Cc1cc2cc3c(cc2nc1Cl)OCO3)C(=O)c1cccc(C)c1 | 5.64% (inactive)
CSc1ncc(Cl)c(C(=O)Nc2cc(C)ccc2C)n1 | 7.29% (inactive)

SMILES | max response
CC(=O)Nc1ccc(S(=O)(=O)N2CCN(c3ccc([N+](=O)[O-])c(NCCN4CCOCC4)c3)CC2)cc1 | -3.02% (inactive)
O=C(N/N=C/c1cccc(O)c1)c1cc2c(ccc3ccccc32)o1 | 8.61% (inactive)
OCc1ccc(OCCCOc2cccc3cccnc23)cc1 | 1.36% (inactive)
COCCN1C(=O)C(=O)/C(=C(/O)c2ccc(S(=O)(=O)N3CCOCC3)cc2)C1c1ccc(O)c(OC)c1 (stereo not drawn) | -5.59% (inactive)
O=C(NNC(=O)c1ccc(Cl)cc1Cl)c1cccs1 | 47.6% (active)
CC(=O)Nc1ccc(-c2cn3cccnc3n2)cc1 | 25.4% (active)
Cc1cc2c(c(=O)n1Cc1ccccc1)C1O[C@](CCCCN3C(=O)c4ccccc4C3=O)(Cc3ccccc31)O2 | -2.41% (inactive)
Cc1cc(C)c2nc(-c3ccco3)cc(C(=O)O)c2c1 | 0.856% (inactive)
Cc1nn(CC(=O)Nc2ccc(F)cc2)c(=O)c2ccccc12 | 6.83% (inactive)
COc1ccc(CNS(=O)(=O)c2cc(-c3cc(C)no3)ccc2C(C)C)cc1 | -0.908% (inactive)
Cc1ccccc1-n1c(SCC(=O)Nc2cccc3ccccc23)nc(O)cc1=O | -2.55% (inactive)
COc1ccc(OCc2cn3c(C)cc(C)nc3n2)cc1 | 17.1% (inactive)
O=C(Cn1ncc2c3ccccc3n(Cc3ccccc3)c2c1=O)NCc1ccccn1 | -1.24% (inactive)
O=C1c2ccccc2C(=O)N1CCCc1nc(-c2ccccc2)no1 | 4.56% (inactive)
O=C1COc2ccc(NC(=O)N3CCN(c4ccc(F)cc4)CC3)cc2N1 | -3.27% (inactive)
O=C(CN1CCN(Cc2ccccc2)CC1)Nc1ccc(F)c(F)c1 | 2.05% (inactive)
Cc1ccc2nc(-c3cccc(Br)c3)cc(C(=O)Nn3cnnc3)c2c1 | 7.61% (inactive)
Cn1c(=N)n(CC(O)c2cccs2)c2ccccc21 (stereo not drawn) | -3.56% (inactive)
